# This is a sample that favours compounds with a hit; in the whole collection about 11% have one here.
# SW480 rereplic = A quantitative high throughput screen for small molecules that induce DNA re-replication in SW480 colon adenocarcinoma cells; SW480 DNA re-replication, Hoechst DNA content imaging, 48 h; Potency, µM (highest dose often 46.1 µM), actives largely listed as activators; 1.8% of 340,000 active; also: nearly all actives have a fitted effect of over 55% in size
#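 First, 250 cells per well were seeded. Next, compound or vehicle (23 nL) was pinned in, plates sat 48 hr at 37 C. Finally Hoechst was added for 40 min before fluorescence scanning.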
# RORg inh = qHTS for inhibitors of ROR gamma transcriptional activity; Nuclear receptor ROR-gamma (Mus musculus), P51450; AID 2551, 2010; Potency, µM (series often up to 53.6 µM), actives largely listed as inhibitors; 5.4% of 310,000 active; Drosophila S2 Gal4-RORgamma UAS-luciferase reporter, 20 h; also: nearly all actives have a fitted effect of over 60% in size
# Target sequence (P51450 whole entry, looked up, the tested form may be a part): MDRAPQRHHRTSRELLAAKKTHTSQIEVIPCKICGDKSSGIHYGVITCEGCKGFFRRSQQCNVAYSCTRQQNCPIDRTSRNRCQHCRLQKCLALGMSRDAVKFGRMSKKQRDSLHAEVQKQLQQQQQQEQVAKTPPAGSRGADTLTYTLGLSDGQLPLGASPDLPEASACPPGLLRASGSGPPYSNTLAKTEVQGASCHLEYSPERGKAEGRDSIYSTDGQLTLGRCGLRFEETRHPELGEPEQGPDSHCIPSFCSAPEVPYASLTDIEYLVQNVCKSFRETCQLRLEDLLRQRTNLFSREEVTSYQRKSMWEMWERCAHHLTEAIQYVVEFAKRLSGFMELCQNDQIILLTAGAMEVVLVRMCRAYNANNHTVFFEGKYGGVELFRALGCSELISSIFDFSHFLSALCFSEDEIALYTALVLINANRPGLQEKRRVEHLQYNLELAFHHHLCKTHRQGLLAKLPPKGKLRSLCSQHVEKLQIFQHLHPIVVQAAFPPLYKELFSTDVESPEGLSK
#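 Luciferase reporter read in Schneider cells carrying Gal4-RORγ (mouse) and UAS-Photinus luciferase; cells given compound 1 h before 700 uM copper sulfate induction, then incubated 20 h at ambient temperature.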
# MCF10A rerep = A quantitative high throughput screen for small molecules that induce DNA re-replication in MCF 10a normal breast cells. MCF 10A DNA re-replication, Hoechst nuclear intensity, 48 h. Potency, µM (highest dose often 46.1 µM), most hits filed as activators. 2.9% of 350,000 active. AID 624296, 2012; also: nearly all actives have a fitted effect of over 50% in size
# IL-1B inflam inh = qHTS for Inhibitors of Inflammasome Signaling: IL-1-beta AlphaLISA Primary Screen | THP-1 LPS/ATP IL-1B secretion, AlphaLISA, 16 h; active compounds read low | activity change, % at 57.5 µM | 4.7% of 360,000 active | AID 743279, 2014; in the data active = activity change below about -50%; inconclusive = mostly about -30% to -49%
#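 THP-1 cells pretreated 1 hr with compounds (up to 57.5 uM final), then stimulated with LPS (250 ng/mL final) plus ATP (1.25 mM final); secreted IL-1B measured by AlphaLISA after 16 hr, decreased signal indicating inhibition.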
# VP16 counter = VP16 counterscreen qHTS for inhibitors of ROR gamma transcriptional activity; Drosophila S2 Gal4-VP16 UAS-luciferase, luminescence, 20 h; Potency, µM (top dose mostly 53.6 µM), most hits filed as inhibitors; 3.5% of 310,000 active; AID 2546, 2010;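 also: Gal4-VP16 expression switched on by copper sulfate through the metallothionein promoter; nearly all actives have a fitted effect of over 50% in size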
# Numbers stand for hits; . = inactive; ? = inconclusive; / = no result given; [ ] = dose if it differs, or a comment. Unless noted, calls follow the shape of the dose curve; as a rule, active = well fitted curve in the direction sought with a large enough effect; inconclusive = small, poorly fitted or top-dose-only effect, or another doubt; inactive = no such curve, though single readings can be large; an effect the other way counts as inactive or inconclusive.
SMILES,SW480 rereplic,RORg inh,MCF10A rerep,IL-1B inflam inh,VP16 counter
COC(=O)c1cc(=O)n2c(sc3ccccc32)c1C#N,23µM,.,21µM,.,.
S=C(NCCc1ccccn1)Nc1ccc(Cl)c(Cl)c1,.,5.6µM,?,.,7.1µM
COc1cc(C(=O)NNC(=O)/C=C/c2ccccc2)cc(OC)c1OC,.,/,?,-73.8,/
CCCc1cc(=O)n2nc(N3CCC(C(=O)N4CCN(c5cccc(OC)c5)CC4)CC3)sc2n1,.,.,.,?,.
Cc1ccc(C(=O)COC(=O)c2ccc3c(c2)C(=O)N(c2cccc4ncccc24)C3=O)cc1C,.,?,16.4µM,.,15.8µM
Cc1ccc(S(=O)(=O)NCCn2nc(C)cc2C)cc1,.,.,.,.,.
N#CSCC(=O)c1cccc2ccccc12,?,11.2µM,18.4µM,-61.0,?
O=C1c2ccccc2C(=O)c2c1cccc2N1CCCC1,.,11µM,.,.,?
O=C(/C=C/c1ccccc1)NC(=S)NNC(=O)c1cccnc1,.,10µM,.,.,?
O=C(/C=C/Nc1ccc(F)cc1F)c1ccco1,?,7.94µM,?,.,7.08µM
Cc1ccc(N(CC(=O)NCc2ccc(F)cc2)S(=O)(=O)c2cccs2)cc1,.,.,.,-72.1,.
C=C(C)C1Cc2c(C)nn(-c3ccccn3)c2C1 (stereo unspecified),.,13µM,.,.,?
CCCC(C)c1nnc(NC(=O)COc2ccc3c(c2)OCO3)s1 (stereo unspecified),.,.,.,.,.
CC(=O)OC(C)(C)/C=C/C(=O)[C@](C)(O)C1[C@H](O)C[C@@]2(C)C3CC=C4C(C=C(O[C@@H]5O[C@H](CO)[C@@H](O)[C@H](O)[C@H]5O)C(=O)C4(C)C)[C@]3(C)C(=O)C[C@]12C (stereo partly specified),0.92µM,/,5.2µM,.,/
Cc1cc(Br)cc(Br)c1OCC(=O)NNC(=O)Nc1ccccc1,.,/,.,.,/
CC1=CC(C)(C)N2C(=O)C3(C(C#N)=C(N)OC4=C3C(=O)CCC4)c3c(C)c(C)cc1c32 (stereo unspecified),.,.,.,.,.
Cc1ccc(-n2ncc(-c3n[nH]c(=S)o3)c2N)cc1C,/,/,/,.,/
Cc1cc(NC(=O)CSc2nnc(C)n2C)no1,.,.,.,.,.
CSc1cccc(NC(=S)N2CCC(c3ccccc3)C2)c1 (stereo unspecified),.,?,.,?,?
O=C(CCCN1C(=O)/C(=C/c2cccc(Br)c2)SC1=S)N1CCOCC1,.,.,.,.,.
CCOC(=O)OCC1OC(c2ccc(C(C)=O)cc2)C=CC1Oc1ccc(-c2ccccc2)cc1 (stereo unspecified),/,.[10 µM],/,/,.[10 µM]
CCCc1cc(=O)[nH]c(Nc2ccc(O)cc2)n1,.,.,.,.,.
N#CCn1c(CCl)nc2ccccc2c1=O,.,.,.,-56,.
O=C(c1ccco1)N1N=C(c2ccncc2)CC1(O)C(F)(F)F (stereo unspecified),.,.,.,.,.
Cc1ccc(N2CCN(c3ccc(C)cc3)C2c2cccnc2)cc1,.,.,.,-86,.
SMILES,SW480 rereplic,RORg inh,MCF10A rerep,IL-1B inflam inh,VP16 counter
COc1ccc(NS(=O)(=O)c2cccc(C(=O)N3CCN(C/C=C/c4ccccc4)CC3)c2)cc1,/,/,/,.,/
O=C(Nc1ccc2nn(-c3ccccc3)nc2c1)c1cccs1,.,?,.,.,.
c1csc(-c2ccc3nncn3c2)c1,/,/,/,.,/
COc1cc(/C=C(/C(=O)c2cccs2)c2nc3ccccc3[nH]2)ccc1O,7.3µM,.,4.1µM,-106,.
CC[N+](CC)(CCNC(=O)C(=O)NCC[N+](CC)(CC)Cc1ccccc1Cl)Cc1ccccc1Cl,.,.[10 µM],.,/,.
COC(=O)CSc1ccc(C#N)c(SCC(=O)OC)c1,.,.,.,-105.1,.
Nc1nccs1,.,.,.,/,.
c1ccc(N/N=C(\Cc2ncc[nH]2)c2ccccc2)cc1,.,?,.,.,.
COCCCN1C(=O)C(CC(=O)NCc2cccc3ccccc23)CC(C(=O)N2CCOCC2)=C1C (stereo unspecified),/,/,/,.,/
N=C(N)n1ncc2c1CCCC2=O,/,/,/,.,/
CCOC(=O)N1CCN(c2ncnc3c2[nH]c2ccc(F)cc23)CC1,.,?,.,.,7.08µM
COc1ccc(C2=NN(C(=O)c3ccc(Cl)c([N+](=O)[O-])c3)C(c3ccccc3)C2)cc1 (stereo unspecified),.,.,?,.,.
Cc1nc(-c2ccccn2)nc(SCC(=O)c2ccccc2)c1Cl,.,3.98µM,?,/,11.2µM
Cc1cc(S(=O)(=O)Nc2ccc(C(=O)N3CCN(C(=O)c4ccco4)CC3)cc2)ccc1F,.,.,.,.,?
C=Cc1ccccc1Cl,/,.,/,/,.
Cc1ccc(S(=O)(=O)N2CCN(C(=O)COC(=O)c3ccccc3OC(F)F)CC2)c(C)c1,.,/,.,.,/
CCN(CC)c1ccc(/C=N/NC(=O)c2ccco2)cc1,5.8µM,14.1µM,4.11µM,.,?
CN(Cc1ccco1)c1ncncc1-c1ccccc1Cl,/,.,/,/,.
COc1ccc(CN2CC[C@@H]3CN(C(C)=O)[C@H](c4ccccc4Br)C[C@@H]32)cc1,/,/,/,.,/
O=C(c1ccc(Cn2c(=S)[nH]c3ccc(N4CCOCC4)cc3c2=O)cc1)N1CCN(c2ccc(F)cc2)CC1,.,?,4.61µM,.,.
CCCOc1ccc(S(=O)(=O)N2CCOCC2)cc1[N+](=O)[O-],.,.,.,.,.
Cc1sc(NC(=O)CN2CCOCC2)nc1-c1ccc2c(c1)CCN2S(=O)(=O)c1ccccc1,.,7.08µM,?,.,5.62µM
Oc1ccccc1C1CC(c2cccs2)=NC(c2ccc(Cl)cc2)N1 (stereo unspecified),18µM,?,4.6µM,?,.
O=C(O)CCC/C=C\C[C@@H]1[C@@H](CC[C@@H](O)CCc2ccccc2)[C@H](O)C[C@@H]1O,/,.,/,/,.
Cc1ccc(/C=C2\SC(=S)N(CCCC(=O)Nc3ccc(O)cc3)C2=O)cc1,.,0.05µM,.,.,/
CCOC(=O)[C@]12CCCC=C1N(Cc1ccco1)C(=O)[C@H](CC(=O)NCc1cccc(C(F)(F)F)c1)C2,/,/,/,.,/
O=c1c2c(nc3c(-c4cccc(Br)c4)c[nH]n13)CCCC2,?,2.5µM,.[0.0737 µM],.,3.2µM
Cc1nn(-c2ccccn2)c(N)c1N=O,.,11.2µM,.,.,?
COc1ccc(C2CC(c3ccccc3O)=NN2c2ccccc2)cc1 (stereo unspecified),18µM,/,16µM,.,/
Cc1ccnc(NC(c2cccnc2)c2ccc3cccnc3c2O)c1 (stereo unspecified),3.3µM,3.2µM,?,.,?

# From PubChem BioAssay
